# From PubChem BioAssay AID1239 (SRMLSC, 2008)
# About 3,100 (1.6%) of roughly 190,000 compounds were called active. What follows is part of a selection rich in actives, with near analogues and random picks from the rest. Unmarked numbers belong to inactive results. Rule as the data show it: active = fold change above about 3.3; inconclusive = no clear call, values can overlap the other calls; inactive = below that.
# Test: NF-kB upregulation, human neuronal cells – cell-based, HTS, primary screen (AID 1239)
# Conditions: NF-kB reporter expression, at 12.5 µM, active compounds read high
row,SMILES,fold change
1,O=C(O)c1ccc(NC(=O)c2cccs2)cc1,1.13
2,C/C(=N\NC(=O)c1ccccc1C)c1ccc(N2CCOCC2)cc1,1.09
3,C/C(CC(=O)Nc1cccc(C(F)(F)F)c1)=N\NC(=O)C(=O)NCC(C)C,1.26
4,Cc1ccc(C(=O)NN(CCC#N)C2=NS(=O)(=O)c3ccccc32)cc1,1.06
5,O=C(/C=C\c1cn(-c2ccccc2)nc1-c1cccs1)N1CCOCC1,0.42
6,O=C(NC(=S)Nc1ccc(S(=O)(=O)Nc2ncccn2)cc1)c1cccc(Br)c1,0.92
7,CCN(CC(=O)Nc1ccc(Cl)c(S(=O)(=O)N(C)C)c1)Cc1nc2ccccc2c(=O)[nH]1,0.79
8,Cc1nn(C)c(C)c1Sc1ccccc1N,0.93
9,Cc1ccc(S(=O)(=O)Nc2nc3ccccc3s2)cc1[N+](=O)[O-],1.51
10,COc1ccc(/C=N/NC(=O)c2cccc(C(F)(F)F)c2)cc1,0.86
11,N/C(=N\OC(=O)Cc1ccc([N+](=O)[O-])cc1)c1ccccn1,1.74
12,Cc1ccc(Nc2nc(-c3ccc(O)cc3O)cs2)nc1,5.35 (active)
13,COC(=O)Cc1ccc(Oc2ncc(C(F)(F)F)cc2Cl)cc1,1.13
14,NS(=O)(=O)c1cccc(NC(=O)COC(=O)/C=C/c2ccco2)c1,1.19
15,CCOc1cc(NC(=O)CCl)c(OCC)cc1NC(C)=O,2.72
16,CC(C)C(=O)Nc1ccc2oc(=O)ccc2c1,1.14
17,N/C(=N\OC(=O)CC1CCCCC1)c1ccccc1,1.45
18,CN1CCN(/N=C/c2ccc(-c3ccc([N+](=O)[O-])cc3)o2)CC1,1.75
19,c1ccc(Nc2nc(N3CCOCC3)c3ccccc3n2)cc1,0.6
20,Brc1ccc(C2CC(c3ccccc3)=Nc3ccccc3N2)cc1 (stereo not drawn),3.44 (active)
21,CCCC(O)(CCC)C(=O)NN(C(=O)CCl)c1cccc(C)c1,0.5
22,CCc1ccc(NC(=O)Cn2nc(C)c([N+](=O)[O-])c2C)cc1,1.28
23,O=C(Nc1cccc(Cl)c1N1CCOCC1)c1ccc2c(c1)OCCO2,0.72
24,COCCCNC(=S)NCCNc1nc2cc(C)c(C)cc2cc1C#N,0.77
25,N/C(=N\OC(=O)Cc1ccccc1[N+](=O)[O-])c1ccc(Br)cc1,1.12
26,CC(C)CNC(=O)c1cc(-c2ccc(Br)cc2)on1,0.98

row,SMILES,fold change
1,CCn1nnnc1SCC(=O)c1ccc(C)cc1C,3.65 (active)
2,CCOC(=O)/C(C#N)=C/c1ccc(N2CCCCC2)cc1,3.43 (active)
3,c1ccc2c(NC3C4CC5CC(C4)CC3C5)nc(N3CCOCC3)nc2c1 (stereo not drawn),0.99
4,COc1ccc(OC)c(S(=O)(=O)NCCC(C)C)c1,1.13
5,Cc1ccccc1NC(=O)Cn1c(=O)n(CC2CCCO2)c(=O)c2ccccc21 (stereo not drawn),0.98
6,CC(C)C(=O)Nc1cccc(NC(=O)c2ccc([N+](=O)[O-])cc2Cl)c1,1.13
7,NC(=O)Cc1ccc2sc(-c3ccccc3)nc2c1,6.92 (active)
8,N/C(=N\OC(=O)c1ccc2c(c1)OCO2)c1ccc(Br)cc1,3.37 (active)
9,O=c1[nH]c(CCl)nc2cc(-c3ccc(Cl)cc3)sc12,4.29 (active)
10,C=CCN(C(=O)c1cc(C)cc(C)c1)C1(C(=O)Nc2ccccc2)CCN(C(C)C)CC1,0.87
11,COc1ccc(/C=N/NC(=O)Nc2ccc3nsnc3c2)c(OC)c1,1.11
12,COc1cc(OC)c(C2=NOC(C(=O)Nc3c(C)n(C)n(-c4ccccc4)c3=O)C2)cc1Cl (stereo not drawn),0.97
13,Cc1nc(N2CCC(C)CC2)c2c(C)c(C(=O)Nc3cc(F)ccc3C)sc2n1,0.88
14,COc1cccc(C(=O)Nc2ccc(NC(=O)c3ccco3)cn2)c1,1.03
15,CC1CN(CCCOc2ccccc2-c2ccccc2)CC(C)O1 (stereo not drawn),1.16
16,CC(C)(C)OC(=O)N/N=C/c1cn(-c2ccccc2)nc1-c1cccnc1,0.46
17,COc1cc(SC)ccc1C(=O)Nc1cc(C)ccn1,1.01
18,COc1ccc(OC)c(C(=O)c2ccc(C(=O)N3CCN(Cc4csc(C)n4)CC3)cc2)c1,1.07
19,O=C(O)C1C2CC2CN1C(=O)c1ccc(Cl)cc1Cl (stereo not drawn),0.99
20,CC(C)(C)[Si](OCC[C@@H]1C[C@@]1(C)[C@@H](NP(=O)(c1ccccc1)c1ccccc1)c1ccccc1)(c1ccccc1)c1ccccc1,3.34 (active)
21,C=C1c2cc(CC)ccc2NC(=O)N1c1ccc(C)cc1,1.19
22,CNC(=S)Nc1ccc([N+](=O)[O-])cc1,1.13
23,C=CCN1C2CCCC1CC(NC(=S)Nc1cccc(OC)c1)C2 (stereo not drawn),1.07
24,N#C/C=C\Oc1ccc(Cl)cc1N,3.39 (active)
25,CCS(=O)(=O)Nc1ccc(C2=NN(C(C)=O)C(c3cccs3)C2)cc1 (stereo not drawn),1.16
26,Cc1c(CN2CCCC(C(=O)c3cccc(Cl)c3)C2)c(=O)n(-c2ccccc2)n1C (stereo not drawn),1.12

row,SMILES,fold change
1,COc1ccc(OC)c(NC(=O)CN2CCN(C(=O)c3ccco3)CC2)c1,1.07
2,N/C(Cc1ccc([N+](=O)[O-])cc1)=N\OC(=O)C1CCCCC1,1.13
3,Cc1ccc(-c2cn3cc([N+](=O)[O-])ccc3n2)cc1,4.75 (active)
4,COc1cc([N+](=O)[O-])ccc1NC(=S)N1CCN(c2ccccn2)CC1,1
5,CCCC(=O)Nc1ccc(C(=O)N/N=C/c2ccc[nH]2)cc1,6.81 (active)
6,CN(C)CCOc1cccc(Br)c1,1.12
7,CCCCOc1ccc(C(=O)NCc2ccncc2)cc1,1.15
8,O=C(CSc1ccsc1[N+](=O)[O-])N1CCCCC1,1.39
9,CN1CCN(c2ccc(NC(=O)c3ccc4c(c3)OCCO4)cc2Cl)CC1,3.36 (active)
10,Cc1ccnc(NC(=O)c2ccc(Cl)c([N+](=O)[O-])c2)c1,2.09
11,CCSc1nnc(NC(=O)c2ccc(C)cc2)s1,5.31 (active)
12,Nc1ncc(-c2cc3ccccc3oc2=O)s1,3.48 (active)
13,COc1ccc(NS(=O)(=O)c2cc(NC(=O)C3CCCCC3)ccc2N2CCOCC2)cc1,0.72
14,O=C(NCCC1=CCCCC1)C1CCN(Cc2cnn(-c3ccccc3)c2-n2cccc2)CC1,0.8
15,CCCCC(CC)CNC(=O)C(=O)C1C(=O)Nc2ccccc21 (stereo not drawn),1.17
16,C=CCSc1nc2ccccc2[nH]1,1.17
17,C(=N\Nc1ccc2ccccc2n1)/c1ccc2c(c1)OCO2,1.78
18,Cn1cnnc1Sc1ccc(CN2CCN(C3CCCC3)C(CCO)C2)o1 (stereo not drawn),1.08
19,O=C(Cc1cccc2ccccc12)NCCC1=CCCCC1,1.12
20,O=C(Nc1ccc(Cl)cc1)C1c2cccc[n+]2CC(=O)N1Cc1ccc2c(c1)OCO2 (stereo not drawn),1.64
21,OCCC1CN(Cc2ccc3nsnc3c2)CCN1C1CCCCC1 (stereo not drawn),0.99
22,S=c1[nH]ccn1-c1ccc(Cl)cc1,1.14
23,CSc1ccc(/C=N\NC(=O)COc2ccc(Cl)cc2Br)cc1,1.51
24,CCc1ccc(NC2Nc3cc(C)nn3S2)cc1 (stereo not drawn),4.6 (active)
25,COc1ccccc1CNC(=O)c1ccc(SC)cc1OC,1.42
26,CCOc1cccc(/C=C/c2ccc3ccccc3n2)c1OC(C)=O,4.82 (active)

row,SMILES,fold change
1,CC1=NCCN1S(=O)(=O)c1cccc([N+](=O)[O-])c1,1.03
2,COc1ccc(CN2CCN(Cc3cn(C)nc3-c3ccccc3)CC2CCO)c(C)c1C (stereo not drawn),1.01
3,Cc1ccc(C(=O)Nc2cccc3ncccc23)cc1[N+](=O)[O-],1.38
4,O=C(c1cccc(C(=O)N2CCc3ccccc32)n1)N1CCc2ccccc21,0.82
5,COc1cccc(-c2nc3cc(C)ccc3o2)c1,6.47 (active)
6,COc1ccccc1NC(=S)N1CCC(NC(=O)C23CC4CC(CC(C4)C2)C3)CC1,0.97
7,COc1ccccc1N1CCN(/N=C\C(Br)=C\c2ccccc2)CC1,1.33
8,COC(=O)c1nc2ccccc2s1,0.91
9,O=C1/C(=C/c2cccs2)CCc2ccccc21,5.83 (active)
10,CCc1ccc(NC(=O)N2CCN(c3ccccc3)CC2)cc1,1.34
11,Cc1ccccc1Nc1nc(N)nc(CSc2ccccc2)n1,5.08 (active)
12,CCn1nc(C)cc1C(=O)N1CCCC(C(=O)c2cccc(OC)c2)C1 (stereo not drawn),1.1
13,CC1CN/C(=C\C(=O)c2ccc(Br)cc2)C(=O)N1 (stereo not drawn),4.31 (active)
14,Cn1c(=N)n(CC(O)c2cccs2)c2ccccc21 (stereo not drawn),1.08
15,O=C(CN(c1cccc(Cl)c1)S(=O)(=O)c1ccccc1)NN=C1CCCC1,1.17
16,NC(N)=N/N=C/c1ccc(Cl)c([N+](=O)[O-])c1,1.03
17,O=C(CSc1cccc[n+]1[O-])c1ccc(-c2ccccc2)cc1,2.45
18,CN(C)c1ccnc2sc3c(=O)n(Cc4ccccc4)cnc3c12,0.86
19,CCOc1ncccc1C(=O)OCC(=O)NC1CC1,1.17
20,CC(C)CC(=O)NC(=S)NCc1ccccc1,1.01
21,C/C(=N\Nc1ncc(Cl)cc1Cl)c1cccs1,4.91 (active)
22,CCOc1cccc(/C=N/N2C(=O)CSC2=S)c1O,1.38
23,COCCOC(=O)C1=C(C)NC(=O)CC1c1cc2c(cc1Br)OCO2 (stereo not drawn),0.99
24,COc1ccc(NC(=O)Nc2ccc3nsnc3c2)cc1,3.98 (active)
25,COc1ccc2nc(Nc3nc(-c4cc5ccccc5oc4=O)cs3)sc2c1,1.2
